Results as given in PubChem BioAssay AID504466 (National Center for Advancing Translational Sciences (NCATS), 2011).
The whole screen tested about 330,000 compounds, of which about 4,200 (1.3%) were called active. Roughly 6% stayed inconclusive and do not appear here. Calls come from the whole dose curve; as a rule, active = well fitted activation curve with a large enough effect; inconclusive = small, poorly fitted or top-dose-only effect; inactive = no such curve, though single readings can be large or run the other way. The list comes from a sample in which actives are over-represented; it also holds similar structures and randomly drawn compounds. Where a call stands in place of a potency, no number is given.
Potency is the fitted concentration of half-maximal effect.

Assay: qHTS screen for small molecules that induce genotoxicity in human embryonic kidney (HEK293T) cells expressing luciferase-tagged ELG1; note: nearly all actives have a fitted effect of over 60% in size
Conditions: HEK293T ELG1-luciferase reporter, luminescence, 16 h; series mostly up to 46 µM
Summary of the method: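 Luminescence read-out: rising ELG1-luciferase signal, reflecting elevated ELG1 protein under genetic stress, flags genotoxic compounds. Cells were treated for 16 hr at 37 °C before ONE-Glo detection.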
With `COc1ccccc1Oc1ccc(N/C=C2/CCCC2=O)cc1` the Potency was “inactive”. With `CC(C)CC1(C)NC(=O)N(CC(=O)Nc2ccc3c(c2)OCCO3)C1=O` (configuration not stated) the Potency was “inactive”. In the case of `O=C1COc2ccc(C(=O)COC(=O)CCOc3ccccc3)cc2N1`, the Potency is reported as “inactive”. For `COc1ccc(/C=N/Nc2nc3ccccc3o2)cc1OC`, the Potency was 2.59 µM (active). In the case of `COc1cccc(C(=O)NCCSc2ccc(Br)cc2)c1`, the Potency is reported as “inactive”. With `CC(NC(=O)COC(=O)Cn1cc(C(F)(F)F)ccc1=O)c1ccccc1` (configuration not stated) the Potency was “inactive”. With `COCCOC(=O)c1[nH]c2c(c1C)C(=O)CC(c1ccc(OC)cc1)C2` (configuration not stated) the Potency was “inactive”. In the case of `O=C1COc2ccc(C(=O)COC(=O)c3ccccc3Cl)cc2N1`, the Potency is reported as “inactive”. For `Cc1ccc(NC(=O)COC(=O)C2CC2)cc1S(=O)(=O)N1CCOCC1`, the Potency was “inactive”. For `CN(CC(=O)NCCc1ccc(S(N)(=O)=O)cc1)CC(=O)Nc1ccc(Cl)cc1`, the Potency was “inactive”. With `C(=N/N1CCN(c2ccccc2)CC1)/c1cccs1` the Potency was 14.6 µM (active). For `c1ccc(Nc2nc(-c3ccncc3)cs2)nc1`, the Potency was 1.46 µM (active). With `CCCc1cc(=O)oc2c(C)c(OCC(=O)NCc3ccccn3)ccc12` the activity change, positive = activation was 0.193% [at 9.26 µM] (inactive). With `O=C(COC(=O)c1cccnc1Cl)NC(=O)NC1CCCCC1` the Potency was “inactive”. With `CCOC(=O)c1ccc(NC(=O)CNC(=O)c2ccco2)cc1` the Potency was “inactive”. With `O=C(NCCS(=O)(=O)NCc1ccc(F)cc1)c1ccccc1` the Potency was “inactive”. For `O=C(Nc1ccn(Cc2ccccc2)n1)c1cccc(F)c1`, the Potency was 23.1 µM (active). In the case of `O=C(Cc1ccccc1)NNC(=O)C1CCN(c2ncccn2)CC1`, the Potency is reported as “inactive”. With `O=C1CCC/C=C\C[C@@H](CC(=O)N(CCO)Cc2ccccc2)C(=O)NCCO1` the Potency was “inactive”. For `CCC(=O)Nc1ccc2nn(-c3ccc(F)cc3)nc2c1`, the Potency was 1.46 µM (active). In the case of `COc1ccc(-c2nc(-c3ccccc3)no2)c(OC)c1`, the Potency is reported as 0.058 µM (active). For `O=C1/C(=C\Nc2ccccc2)CCN1c1ncccn1`, the Potency was 11.6 µM (active). For `CC[C@]12c3[nH]c4cc(CCC(=O)N(C)C)ccc4c3CCN1C(=O)[C@@H](CC(=O)NCc1ccco1)C[C@@H]2C(=O)N1CCN(C(=O)c2ccco2)CC1`, the Potency was “inactive”. In the case of `O=C(c1cc(-c2ccc(F)cc2)on1)N1CCN(c2ccc(F)cc2)CC1`, the Potency is reported as “inactive”. With `COc1ccccc1-c1nnc(NC(=O)c2ccc3ncsc3c2)o1` the Potency was “inactive”. In the case of `O=C(Cn1c(=S)nc2ccccn21)N1CCc2ccccc2C1`, the Potency is reported as 20.6 µM (active). For `CCNC(=O)N(CC)C[C@H]1N[C@@](CC)(C(=O)OC)[C@H]2C(=O)N(Cc3ccccc3)C(=O)[C@@H]12`, the Potency was “inactive”. In the case of `COc1ccc(N(Cc2ccccc2)S(=O)(=O)c2cccc(C(=O)O)c2)cc1`, the Potency is reported as “inactive”. In the case of `Cc1ccc(S(=O)(=O)NCCC(=O)Nc2ccc(C)c(Cl)c2)cc1C`, the Potency is reported as “inactive”. For `OC(c1nnc(-c2ccccc2)o1)c1cccs1` (configuration not stated), the Potency was “inactive”. For `O=C(OCC(=O)N1CCCCCC1)c1ccc(Cl)nc1`, the Potency was “inactive”. In the case of `O=C(COC(=O)c1cc(S(=O)(=O)N2CCOCC2)ccc1F)NC1CC1`, the Potency is reported as “inactive”. For `O=C(CSc1nc2ccccc2c(=O)n1-c1ccc(F)cc1)NC1CC1`, the Potency was “inactive”. With `O=C(Nc1cccc(S(=O)(=O)Nc2ccc(Cl)cc2)c1)c1ccc2c(c1)OCCO2` the Potency was “inactive”. With `O=C(O)c1ccccc1-c1ccccc1C(=O)Nc1cccc2ccccc12` the Potency was “inactive”. For `COc1ccc(N=Cc2c(O)[nH]c3ccccc23)cc1OC`, the Potency was 14.6 µM (active). With `Cc1ccc(-c2csc(NC3OC(=O)c4ccccc43)n2)cc1` (configuration not stated) the Potency was “inactive”. In the case of `COc1ccc(C(=O)OCC(=O)Nc2cccc(C(C)=O)c2)cc1OC`, the Potency is reported as “inactive”. With `O=C(CN1C(=O)NC(Cc2c[nH]c3ccccc23)C1=O)Nc1ccccc1C(F)(F)F` (configuration not stated) the Potency was “inactive”. For `CN1CCN(c2ccc(NC(=O)c3ccccc3)cc2)CC1`, the Potency was 10.3 µM (active). For `C[C@H]1CN([C@@H](C)CO)C(=O)Cc2cc(NS(C)(=O)=O)ccc2O[C@@H]1CN(C)CC1CC1`, the Potency was “inactive”. For `C#CCOCCOCCOCCNc1nc(N2CCN(C(=O)[C@H](CCCN=C(N)N)n3cc(C(N)[C@@H](C)CC)nn3)CC2)nc(N2CCN(C(=O)[C@H](CO)n3cc([C@@H](N)C(C)C)nn3)CC2)n1` (some centres not stated), the Potency was “inactive”. In the case of `Cn1c(SCC(=O)c2ccccc2)ncc(C(=O)Nc2ccc(F)cc2)c1=O`, the Potency is reported as “inactive”. With `O=C(NCCC1=CCCCC1)C1CCN(Cc2cnn(-c3ccccc3)c2-n2cccc2)CC1` the Potency was “inactive”. With `Cc1noc(C)c1S(=O)(=O)N(C)C[C@H]1Oc2ccc(NC(=O)C3CCCCC3)cc2C(=O)N([C@H](C)CO)C[C@@H]1C` the Potency was “inactive”. For `COc1ccc2c(CC(=O)NNC(=O)c3ccccc3F)coc2c1`, the Potency was “inactive”. In the case of `O=C(c1cnccn1)N1CCN(S(=O)(=O)c2cccc(Cl)c2)CC1`, the Potency is reported as “inactive”. In the case of `COc1ccc(OCc2cc(C(=O)NCC3(C)COC3)no2)c(Cl)c1`, the Potency is reported as “inactive”. For `Nc1c(-c2ccc(F)cc2)cnc2ncnn12`, the Potency was “inactive”. With `COc1ccc(C)cc1NC(=O)CSc1cccc[n+]1[O-]` the Potency was “inactive”. With `Oc1ccccc1-c1cc(-c2ccc(Cl)cc2)n[nH]1` the Potency was 2.31 µM (active). In the case of `CCn1c2ccc(F)cc2c2nnc(SCCN3CCOCC3)nc21`, the Potency is reported as “inactive”. In the case of `Cc1cc(NC(=O)CSc2ncc(C(F)(F)F)cc2Cl)no1`, the Potency is reported as “inactive”. In the case of `CCN(C[C@H]1N[C@@](CC)(C(=O)OC)[C@H]2C(=O)N(Cc3ccccc3)C(=O)[C@@H]12)S(=O)(=O)c1ccc(C(F)(F)F)cc1`, the Potency is reported as “inactive”. With `O=C(CCNC(=O)c1ccc(Br)cc1)NCCCc1ccccc1` the Potency was “inactive”. For `Cc1ccc(C(=O)OCc2nc(N)nc(Nc3ccccc3C)n2)cc1`, the Potency was “inactive”. In the case of `COc1ccc2nc3n(c(=O)c2c1)-c1cc(C)ccc1C(=O)NC3Cc1ccc(O)cc1` (configuration not stated), the Potency is reported as “inactive”. With `CC(=O)c1ccc2c(ccc3ccccc32)c1` the Potency was 23.1 µM (active). For `COc1ccc(-c2noc(CSc3ccc(C)cc3)n2)cc1`, the Potency was “inactive”. With `Cc1ccc(-n2nc3cc(C)c(NC(=O)c4cccnc4)cc3n2)cc1` the Potency was “inactive”. For `CC(C)Cn1c(SCC(=O)Nc2ccc(Cl)cc2F)nc(O)cc1=O`, the Potency was “inactive”. For `CCn1c(SCC(=O)NCC2CCCO2)nc2ccccc21` (configuration not stated), the Potency was “inactive”. With `CCN(C(=O)CSc1nnc2ccccn12)C1CCS(=O)(=O)C1` (configuration not stated) the Potency was “inactive”. With `Cc1ccc(-c2nc(-c3ccncc3)no2)c(C)c1` the Potency was 20.6 µM (active). In the case of `Nc1ccc(C(=O)Nc2ccccc2N)cc1`, the Potency is reported as 14.6 µM (active). With `COc1ccc(S(=O)(=O)N(C)C[C@@H]2Oc3ccc(NS(=O)(=O)c4cn(C)cn4)cc3C(=O)N([C@@H](C)CO)C[C@@H]2C)cc1` the Potency was “inactive”. With `CCS(=O)(=O)Nc1cccc(-c2cc(-c3ccccc3)c3cc(C)ccc3n2)c1` the Potency was “inactive”. For `CCN(CC)c1ccc(/C=N/NC(=O)CNC(=O)c2cccnc2)cc1`, the Potency was “inactive”. With `O=C(CNC(=O)c1n[nH]c2ccccc12)Nc1cc(Cl)ccc1Cl` the Potency was “inactive”. For `COc1cccc(-c2nc3cc(C)ccc3o2)c1`, the Potency was 1.3 µM (active). For `Cc1cc(C)cc(NS(=O)(=O)c2ccc(F)cc2)c1`, the Potency was “inactive”. For `CC1CCN(c2oc(-c3ccccc3F)nc2C#N)CC1`, the Potency was 16.4 µM (active). In the case of `COc1ccc(S(=O)(=O)N2CCCCCC2)cc1NC(=O)Cc1ccc(OC)c(OC)c1`, the Potency is reported as “inactive”. In the case of `NC(=O)Nc1ccc(C(=O)OCC(=O)NC2CCCc3ccccc32)cc1` (configuration not stated), the Potency is reported as “inactive”. In the case of `O=C(NCc1ccccn1)c1cc2ccccc2oc1=O`, the Potency is reported as 14.6 µM (active). In the case of `CCN(CC)Cc1cc(C(C)=O)ccc1O`, the Potency is reported as “inactive”. With `Cc1cc(NC(=O)CSCC(=O)NC(C)c2ccccc2)no1` (configuration not stated) the Potency was “inactive”. With `CN(CC(=O)NCCc1ccc(S(N)(=O)=O)cc1)CC(=O)Nc1ccc(F)c(F)c1F` the Potency was “inactive”. For `O=C(CCCOc1ccccc1)NNC(=O)c1ccc(Cl)cc1`, the Potency was “inactive”. For `CCOc1ccc(Br)cc1S(=O)(=O)Nc1ccc(S(=O)(=O)Nc2cc(C)on2)cc1`, the Potency was “inactive”. With `CN(Cc1ccc(F)cc1)C(=O)CN1C(=O)c2ccccc2S1(=O)=O` the Potency was “inactive”. With `Cc1ccc(S(=O)(=O)NCC(=O)NNC(=O)c2ccc(Br)cc2)cc1C` the Potency was “inactive”. With `Cc1ccc2[nH]c(=O)c(COC(=O)c3ccccn3)cc2c1` the Potency was “inactive”. In the case of `COc1ccc(NC(=O)CS(=O)(=O)c2ccccc2)cc1`, the Potency is reported as “inactive”. In the case of `Cc1ccc(-n2c(SCC(=O)N3CCC(C(=O)O)CC3)nc3ccccc3c2=O)cc1C`, the Potency is reported as 14.6 µM (active). With `O=C(CN1CCN(c2ccccn2)CC1)N1CCc2ccccc21` the Potency was “inactive”. For `Cc1cccc2c(=O)n3c(nc12)CCCCC3`, the Potency was “inactive”. With `O=C(CCNC(=O)c1ccccc1Cl)NCc1ccco1` the Potency was “inactive”. With `Cc1cc(Cl)c(S(=O)(=O)Nc2ccc3c(c2)OCCO3)cc1OCC(N)=O` the Potency was 23.1 µM (active). For `Brc1ccccc1/C=N/Nc1nc2ccccc2o1`, the Potency was 11.6 µM (active). In the case of `O=C(Nc1cccc(NC(=O)c2ccco2)c1)c1cnccn1`, the Potency is reported as “inactive”. For `C[C@H](NS(=O)(=O)c1ccc(Cl)cc1)C(=O)OCC(=O)N1CCOCC1`, the Potency was “inactive”. With `Cc1ccc(S(=O)(=O)N2CCN(C(=O)COC(=O)CNC(=O)c3ccc(C(C)(C)C)cc3)CC2)c(C)c1` the Potency was “inactive”. In the case of `COc1ccc(-c2nc3cc(C)ccn3c2NC2CCCCC2)cc1SC1CCCCC1`, the Potency is reported as “inactive”. With `Cc1cccc(NC(=O)CN2C(=O)c3ccccc3C2=O)c1C` the Potency was “inactive”. For `O=C(Nc1cccc(NC(=O)c2cccc(F)c2)c1)c1ccccc1`, the Potency was “inactive”. In the case of `O=C(COC(=O)c1ccc(F)cc1)Nc1ccc2c(c1)OCO2`, the Potency is reported as “inactive”. With `O=C(Nc1ccncc1)c1cc2ccccc2o1` the Potency was “inactive”. With `Cc1cccc(-n2ncc3c(=O)[nH]c(SCC(=O)Nc4cc(C)on4)nc32)c1` the Potency was “inactive”. For `O=C(Nc1nc(-c2cccnc2)cs1)c1ccccc1F`, the Potency was 18.3 µM (active). For `COc1ccc2oc(=O)c(C(=O)N3CCCC3)cc2c1`, the Potency was “inactive”. With `COc1ccc(CCNC(=O)COC(=O)c2cnc(Cl)c(Cl)c2)cc1` the Potency was “inactive”.
